Data as given in the supplement of paper PMC10849652.
Targets with a hit are over-represented here; the source holds about 7,900 in all. About 0.6% of all pairs of compound and target were hits.

Experiments:
Assay in all cases: log2 fold change, soluble protein after heating vs DMSO (PISA); higher = thermal stabilisation; K562 cells, 10 uM, 30 min; active = over 0.2 and 3.5 SD of the protein, either way, in both replicates (recomputed)
[1] = compound: COC1=CC=C(C=C1)CN2C=CC3=C2C=C(C=C3)C(=O)NO
Procedure, shortened: (§1)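 Quantification of soluble protein used TMTpro 16plex LC-MS/MS, with channel sums equalised. Samples were the supernatant after 21,000xg for 90 min of pooled aliquots from K562 cells (2×10^6 cells/mL) treated with 10 μM compound for 30 min, heated for 3 min over 48°C-58°C, and extracted in PBS with 0.5% NP-40 at 4°C. Values, from duplicates, describe thermal stability against control samples on a log2 fold-change scale.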

filanesib = compound: CON(C)C(=O)N1N=C(c2cc(F)ccc2F)S[C@@]1(CCCN)c1ccccc1 [filanesib]
Procedure, shortened: as §1

zotarolimus = compound: CO[C@H]1C[C@@H]2CC[C@@H](C)[C@@](O)(O2)C(=O)C(=O)N2CCCC[C@H]2C(=O)O[C@H]([C@H](C)C[C@@H]2CC[C@H](n3cnnn3)[C@H](OC)C2)CC(=O)[C@H](C)/C=C(\C)[C@@H](O)[C@@H](OC)C(=O)[C@H](C)C[C@H](C)/C=C/C=C/C=C/1C [zotarolimus]
Procedure, shortened: as §1

idasanutlin = compound: COc1cc(C(=O)O)ccc1NC(=O)[C@@H]1N[C@@H](CC(C)(C)C)[C@](C#N)(c2ccc(Cl)cc2F)[C@H]1c1cccc(Cl)c1F [idasanutlin]
Procedure, shortened: as §1

alisertib = compound: COc1cc(Nc2ncc3c(n2)-c2ccc(Cl)cc2C(c2c(F)cccc2OC)=NC3)ccc1C(=O)O [alisertib]
Procedure, shortened: as §1

[2] = compound: COc1cc2nc(-c3cc(F)ccc3O)nc(N[C@@H]3CNC[C@H]3C(C)(C)O)c2cc1OC
Procedure, shortened: as §1

gefitinib = compound: COc1cc2ncnc(Nc3ccc(F)c(Cl)c3)c2cc1OCCCN1CCOCC1 [gefitinib]
Procedure, shortened: as §1

[3] = compound: COc1cccc2cc(-c3nc([C@H]4CC[C@H](C(=O)O)CC4)n4ncnc(N)c34)[nH]c12
Procedure, shortened: as §1

lapatinib = compound: CS(=O)(=O)CCNCc1ccc(-c2ccc3ncnc(Nc4ccc(OCc5cccc(F)c5)c(Cl)c4)c3c2)o1 [lapatinib]
Procedure, shortened: as §1

pictilisib = compound: CS(=O)(=O)N1CCN(Cc2cc3nc(-c4cccc5[nH]ncc45)nc(N4CCOCC4)c3s2)CC1 [pictilisib]
Procedure, shortened: as §1

[4] = compound: CS(=O)(=O)c1ccc(-c2cnc(N)c(C(=O)Nc3ccccc3)n2)cc1
Procedure, shortened: as §1

crizotinib = compound: C[C@@H](Oc1cc(-c2cnn(C3CCNCC3)c2)cnc1N)c1c(Cl)ccc(F)c1Cl [crizotinib]
Procedure, shortened: as §1

[5] = compound: C[C@@H]1COCCN1C2=NC(=NC(=C2)C3(CC3)S(=O)(=O)C)C4=C5C=CNC5=CC=C4
Procedure, shortened: as §1

[6] = compound: C[C@H](C1=CC=C(C=C1)C(=O)NC2=C3C=CNC3=NC=C2)N
Procedure, shortened: as §1

duvelisib = compound: C[C@H](Nc1ncnc2nc[nH]c12)c1cc2cccc(Cl)c2c(=O)n1-c1ccccc1 [duvelisib]
Procedure, shortened: as §1

gandotinib = compound: Cc1cc(Nc2cc(CN3CCOCC3)c3nc(C)c(Cc4ccc(Cl)cc4F)n3n2)n[nH]1 [gandotinib]
Procedure, shortened: as §1

tozasertib = compound: Cc1cc(Nc2cc(N3CCN(C)CC3)nc(Sc3ccc(NC(=O)C4CC4)cc3)n2)n[nH]1 [tozasertib]
Procedure, shortened: as §1

[7] = compound: Cc1cc(SCc2sc(-c3ccc(C(F)(F)F)cc3)nc2C)ccc1OCC(=O)O
Procedure, shortened: as §1

doramapimod = compound: Cc1ccc(-n2nc(C(C)(C)C)cc2NC(=O)Nc2ccc(OCCN3CCOCC3)c3ccccc23)cc1 [doramapimod]
Procedure, shortened: as §1

ispinesib = compound: Cc1ccc(C(=O)N(CCCN)[C@@H](c2nc3cc(Cl)ccc3c(=O)n2Cc2ccccc2)C(C)C)cc1 [ispinesib]
Procedure, shortened: as §1

Measured: log2 fold change

GSK3A (UniProt P49840)
Sequence of UniProt P49840 (P49840 whole entry, looked up): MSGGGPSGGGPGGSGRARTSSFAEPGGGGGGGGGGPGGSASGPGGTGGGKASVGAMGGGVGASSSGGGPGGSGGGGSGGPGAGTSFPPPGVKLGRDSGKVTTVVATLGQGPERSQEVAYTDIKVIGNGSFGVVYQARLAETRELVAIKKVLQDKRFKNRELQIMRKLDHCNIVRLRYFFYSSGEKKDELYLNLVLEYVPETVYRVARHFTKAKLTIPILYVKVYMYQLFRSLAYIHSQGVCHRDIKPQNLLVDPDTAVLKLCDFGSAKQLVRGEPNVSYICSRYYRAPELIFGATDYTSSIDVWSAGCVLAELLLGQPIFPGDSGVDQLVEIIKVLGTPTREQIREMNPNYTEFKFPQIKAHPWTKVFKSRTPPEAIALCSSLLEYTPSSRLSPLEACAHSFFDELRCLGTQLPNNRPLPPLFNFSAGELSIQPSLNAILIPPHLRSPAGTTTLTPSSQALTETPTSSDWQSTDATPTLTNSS
inactive: [1] -0.028 | filanesib -0.087 | zotarolimus -0.029 | idasanutlin -0.107 | alisertib 0.051 | [2] 0.088 | gefitinib -0.008 | [3] 0.045 | lapatinib -0.016 | pictilisib 0.188 | crizotinib 0.129 | [5] 0.053 | [6] 0.015 | duvelisib 0.044 | gandotinib 0.201 | tozasertib -0.006 | [7] 0.015 | doramapimod -0.039 | ispinesib 0.072
active: [4] 0.322

GDE1 (UniProt Q9NZC3)
Sequence of UniProt Q9NZC3 (Q9NZC3 whole entry, looked up): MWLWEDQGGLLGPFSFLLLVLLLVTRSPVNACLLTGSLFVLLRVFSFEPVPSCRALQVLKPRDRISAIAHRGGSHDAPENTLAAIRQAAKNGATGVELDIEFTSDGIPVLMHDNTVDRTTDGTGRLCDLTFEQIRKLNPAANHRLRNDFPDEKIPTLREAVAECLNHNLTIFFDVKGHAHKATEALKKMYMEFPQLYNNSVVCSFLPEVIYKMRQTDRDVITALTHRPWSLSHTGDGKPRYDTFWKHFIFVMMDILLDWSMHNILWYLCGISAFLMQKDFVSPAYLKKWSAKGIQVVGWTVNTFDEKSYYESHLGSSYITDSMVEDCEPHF
inactive: [1] 0.046 | filanesib -0.102 | zotarolimus 0.043 | idasanutlin -0.064 | alisertib -0.176 | [2] 0.012 | gefitinib 0.008 | [3] 0.01 | lapatinib -0.011 | [4] 0.033 | crizotinib 0.063 | [5] 0.077 | [6] -0.087 | duvelisib -0.014 | tozasertib 0.077 | [7] -0.067 | doramapimod 0.074 | ispinesib 0.051

HPCAL1 (UniProt P37235)
inactive: [1] -0.085 | filanesib -0.128 | zotarolimus -0.017 | idasanutlin -0.062 | alisertib 0.002 | [2] -0.012 | gefitinib -0.021 | [3] 0.06 | lapatinib -0.027 | pictilisib 0.013 | [4] 0.015 | crizotinib 0.011 | [5] 0.08 | [6] -0.047 | duvelisib 0.032 | gandotinib -0.033 | tozasertib 0.024 | [7] -0.014 | doramapimod -0.027 | ispinesib -0.054

GLIPR2 (UniProt Q9H4G4)
Sequence of UniProt Q9H4G4 (Q9H4G4 whole entry, looked up): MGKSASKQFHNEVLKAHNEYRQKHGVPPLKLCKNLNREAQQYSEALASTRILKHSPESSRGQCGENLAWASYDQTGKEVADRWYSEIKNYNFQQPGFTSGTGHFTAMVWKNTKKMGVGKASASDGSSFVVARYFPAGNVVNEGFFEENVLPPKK
active: ispinesib -0.459
inactive: [1] 0 | filanesib -0.147 | zotarolimus 0.024 | idasanutlin 0.096 | alisertib -0.031 | [2] -0.239 | [3] -0.036 | lapatinib 0.103 | pictilisib -0.011 | [4] 0.034 | crizotinib -0.243 | [5] -0.018 | [6] -0.064 | duvelisib 0.1 | gandotinib 0.157 | tozasertib -0.062 | [7] 0.007 | doramapimod -0.01

GAB2 (UniProt Q9UQC2)
Sequence of UniProt Q9UQC2 (Q9UQC2 whole entry, looked up): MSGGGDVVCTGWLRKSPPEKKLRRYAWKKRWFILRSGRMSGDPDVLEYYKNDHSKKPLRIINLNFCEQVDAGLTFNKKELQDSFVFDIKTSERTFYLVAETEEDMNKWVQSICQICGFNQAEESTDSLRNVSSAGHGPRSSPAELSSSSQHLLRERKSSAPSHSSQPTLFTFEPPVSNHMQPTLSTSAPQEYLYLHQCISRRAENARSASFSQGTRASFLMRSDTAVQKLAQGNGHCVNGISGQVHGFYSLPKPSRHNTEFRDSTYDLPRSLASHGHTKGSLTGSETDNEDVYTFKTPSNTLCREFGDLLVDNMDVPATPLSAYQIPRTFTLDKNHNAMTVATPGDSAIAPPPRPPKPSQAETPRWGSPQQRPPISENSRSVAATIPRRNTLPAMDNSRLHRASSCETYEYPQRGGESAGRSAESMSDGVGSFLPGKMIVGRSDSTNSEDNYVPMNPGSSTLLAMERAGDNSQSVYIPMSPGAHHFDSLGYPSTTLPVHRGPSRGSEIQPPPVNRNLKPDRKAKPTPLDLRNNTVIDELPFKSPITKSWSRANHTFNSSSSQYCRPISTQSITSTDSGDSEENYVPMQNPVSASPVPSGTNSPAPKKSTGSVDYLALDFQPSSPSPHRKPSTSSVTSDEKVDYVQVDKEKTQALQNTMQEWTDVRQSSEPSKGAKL
inactive: [1] 0.044 | filanesib -0.053 | zotarolimus -0.145 | idasanutlin 0.084 | alisertib 0.007 | [2] -0.526 | [3] -0.236 | lapatinib 0.033 | pictilisib -0.348 | [4] -0.084 | [5] -0.361 | [6] 0.033 | gandotinib -0.071 | tozasertib -0.34 | [7] 0.181 | doramapimod 0.118 | ispinesib -0.511
active: crizotinib -0.899 | duvelisib -0.836

HEATR3 (UniProt Q7Z4Q2)
Sequence of UniProt Q7Z4Q2 (Q7Z4Q2 whole entry, looked up): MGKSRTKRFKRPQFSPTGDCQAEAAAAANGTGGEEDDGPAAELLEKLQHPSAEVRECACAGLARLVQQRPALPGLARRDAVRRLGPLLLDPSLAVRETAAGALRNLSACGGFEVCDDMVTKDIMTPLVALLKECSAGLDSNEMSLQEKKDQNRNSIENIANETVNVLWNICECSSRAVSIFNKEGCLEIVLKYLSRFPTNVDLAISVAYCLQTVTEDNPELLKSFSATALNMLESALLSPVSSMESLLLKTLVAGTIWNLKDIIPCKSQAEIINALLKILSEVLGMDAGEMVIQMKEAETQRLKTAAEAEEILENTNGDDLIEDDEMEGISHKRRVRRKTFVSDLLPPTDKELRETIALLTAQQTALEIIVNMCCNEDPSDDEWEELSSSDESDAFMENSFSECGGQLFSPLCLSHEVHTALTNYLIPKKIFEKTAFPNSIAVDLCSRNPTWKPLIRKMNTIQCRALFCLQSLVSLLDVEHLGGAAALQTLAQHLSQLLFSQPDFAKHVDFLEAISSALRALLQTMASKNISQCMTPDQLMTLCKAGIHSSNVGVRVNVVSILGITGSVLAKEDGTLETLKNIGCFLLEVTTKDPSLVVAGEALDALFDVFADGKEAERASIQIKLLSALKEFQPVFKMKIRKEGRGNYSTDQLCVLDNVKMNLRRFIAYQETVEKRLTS
inactive: [1] 0.027 | filanesib 0.007 | zotarolimus -0.004 | alisertib 0.099 | [2] -0.083 | gefitinib 0.072 | [3] 0.046 | lapatinib 0.004 | pictilisib -0.134 | [4] -0.001 | crizotinib -0.171 | [5] 0.094 | [6] 0.123 | duvelisib 0.078 | gandotinib -0.377 | tozasertib 0.065 | [7] 0.146 | doramapimod 0.011 | ispinesib -0.006

FAT2 (UniProt Q9NYQ8)
inactive: [1] 0.247 | zotarolimus 0.104 | alisertib 0.208 | [2] 0.031 | [3] -0.024 | lapatinib -0.089 | pictilisib -0.497 | crizotinib -0.148 | [5] 0.131 | [6] 0.306 | duvelisib 0.372 | gandotinib -0.149 | tozasertib -0.184 | [7] 0.121 | doramapimod 0.006 | ispinesib -0.006

FIZ1 (UniProt Q96SL8)
Sequence of UniProt Q96SL8 (Q96SL8 whole entry, looked up): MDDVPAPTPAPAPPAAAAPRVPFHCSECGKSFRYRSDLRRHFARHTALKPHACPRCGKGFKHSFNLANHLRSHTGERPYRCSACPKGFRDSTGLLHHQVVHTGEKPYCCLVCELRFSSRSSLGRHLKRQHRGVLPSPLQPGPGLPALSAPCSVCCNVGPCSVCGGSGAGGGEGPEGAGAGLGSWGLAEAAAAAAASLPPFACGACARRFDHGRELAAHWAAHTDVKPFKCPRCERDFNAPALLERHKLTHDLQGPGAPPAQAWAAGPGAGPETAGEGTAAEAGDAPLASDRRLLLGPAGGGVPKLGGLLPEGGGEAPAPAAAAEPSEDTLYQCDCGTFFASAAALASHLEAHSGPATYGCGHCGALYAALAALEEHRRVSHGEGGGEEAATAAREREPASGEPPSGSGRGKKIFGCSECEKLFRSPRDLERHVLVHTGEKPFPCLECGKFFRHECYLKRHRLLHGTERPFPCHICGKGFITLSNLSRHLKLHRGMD
inactive: [1] -0.081 | filanesib 0.078 | zotarolimus 0.048 | alisertib 0.117 | gefitinib 0.001 | [3] -0.108 | pictilisib 0.016 | [4] -0.05 | crizotinib 0.018 | [5] -0.354 | [6] 0.074 | duvelisib -0.251 | gandotinib 0.024 | [7] 0.017 | doramapimod 0.044

FYB1 isoform 3 (UniProt O15117)
Sequence of UniProt O15117 (O15117 whole entry, looked up): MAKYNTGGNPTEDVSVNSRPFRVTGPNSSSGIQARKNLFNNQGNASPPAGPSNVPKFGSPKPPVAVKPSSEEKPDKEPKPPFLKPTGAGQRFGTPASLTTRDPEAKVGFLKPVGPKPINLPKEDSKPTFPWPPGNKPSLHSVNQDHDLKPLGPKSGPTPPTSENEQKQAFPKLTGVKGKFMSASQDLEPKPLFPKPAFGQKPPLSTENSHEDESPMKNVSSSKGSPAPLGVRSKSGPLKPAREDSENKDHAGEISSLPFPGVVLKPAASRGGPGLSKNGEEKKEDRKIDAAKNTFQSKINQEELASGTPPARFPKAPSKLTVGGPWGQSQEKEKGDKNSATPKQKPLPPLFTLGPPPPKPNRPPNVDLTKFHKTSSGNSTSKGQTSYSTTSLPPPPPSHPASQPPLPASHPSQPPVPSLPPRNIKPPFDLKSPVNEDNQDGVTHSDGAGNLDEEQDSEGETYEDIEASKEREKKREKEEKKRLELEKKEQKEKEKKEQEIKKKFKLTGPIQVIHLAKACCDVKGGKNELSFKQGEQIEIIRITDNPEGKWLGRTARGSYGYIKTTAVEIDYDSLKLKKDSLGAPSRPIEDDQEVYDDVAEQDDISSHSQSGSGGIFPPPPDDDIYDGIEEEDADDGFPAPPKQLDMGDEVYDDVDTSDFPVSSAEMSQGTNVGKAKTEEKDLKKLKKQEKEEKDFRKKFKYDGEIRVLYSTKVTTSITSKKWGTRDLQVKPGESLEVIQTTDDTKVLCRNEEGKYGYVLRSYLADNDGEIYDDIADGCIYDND
active: duvelisib -0.344
inactive: [1] 0.001 | filanesib 0.06 | idasanutlin -0.106 | alisertib -0.035 | [2] 0.026 | gefitinib 0.103 | [3] 0.134 | lapatinib 0.068 | pictilisib 0.108 | [4] -0.025 | crizotinib -0.11 | [5] 0.046 | gandotinib 0.057 | tozasertib 0.009 | [7] 0.067 | doramapimod 0.021 | ispinesib -0.083
